From PubChem BioAssay
Pol kappa inh-1 = blocks human DNA polymerase kappa activity; Q9UBT6; purified Pol kappa, fluorescent DNA synthesis assay, 10 min; Potency, µM (titrated, usually from 107 µM), actives largely listed as inhibitors; 400,000 tested, 0.53% active
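10 nM Pol kappa preincubated 15 min at room temperature with compounds, then reaction started with substrate at 50 nM final. Fluorescence read kinetically at 0 and 10 min; buffer-only wells served as negative control.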
L3MBTL1 block = blocks human L3MBTL1; 230,000 tested, 0.66% active; Q9Y468; AlphaScreen L3MBTL1–H3K9me1 peptide binding; Potency, µM (titrated, usually from 57.1 µM), most hits filed as inhibitors; further: nearly all actives have a fitted effect of over 60% in size
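L3MBTL1 50 nM + b-AHA-H3(1-15)K9me1 75 nM, 30 min RT; compound added, 30 min RT; streptavidin donor/Ni-chelate acceptor beads 10 ug/mL each final, 30 min RT dark; AlphaScreen read.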
Pol iota inh = inhibitors of human DNA polymerase iota | Q9UNA4 | 390,000 tested, 1% active | Potency, µM (highest dose often 115 µM), usual class: inhibitors | AID 588590 | Pol iota fluorescent replication assay, 10 min
Target sequence (Q9UNA4 whole entry, looked up): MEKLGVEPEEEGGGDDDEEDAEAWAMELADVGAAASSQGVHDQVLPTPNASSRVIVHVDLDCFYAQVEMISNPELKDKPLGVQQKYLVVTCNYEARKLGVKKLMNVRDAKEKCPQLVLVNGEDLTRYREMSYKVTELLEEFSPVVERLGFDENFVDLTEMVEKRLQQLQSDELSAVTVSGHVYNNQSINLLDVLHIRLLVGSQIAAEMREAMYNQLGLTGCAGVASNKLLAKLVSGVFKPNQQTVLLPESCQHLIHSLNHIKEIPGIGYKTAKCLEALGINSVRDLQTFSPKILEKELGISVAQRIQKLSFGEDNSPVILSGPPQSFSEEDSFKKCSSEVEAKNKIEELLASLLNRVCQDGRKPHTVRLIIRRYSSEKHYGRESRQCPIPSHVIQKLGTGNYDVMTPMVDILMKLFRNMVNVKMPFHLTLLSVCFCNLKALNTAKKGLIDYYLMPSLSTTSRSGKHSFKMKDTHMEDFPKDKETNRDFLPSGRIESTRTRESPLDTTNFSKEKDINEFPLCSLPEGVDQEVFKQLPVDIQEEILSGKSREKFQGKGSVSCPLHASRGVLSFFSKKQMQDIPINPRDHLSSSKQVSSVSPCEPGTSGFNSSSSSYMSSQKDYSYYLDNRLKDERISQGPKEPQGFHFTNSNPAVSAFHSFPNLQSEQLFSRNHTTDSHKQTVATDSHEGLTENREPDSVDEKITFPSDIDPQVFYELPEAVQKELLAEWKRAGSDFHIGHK
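Pol iota at 10 nM preincubated 15 min with compounds at room temperature; reaction started with fluorescent substrate, 50 nM final. Fluorescence read kinetically at 0 and 10 min; buffer-only wells as negative control.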
Pol beta inh = inhibitors of human DNA polymerase beta; Potency, µM (titrated, usually from 114 µM), actives largely listed as inhibitors; Pol beta primer extension/strand displacement, fluorescence kinetic; AID 485314; 340,000 tested, 1.3% active
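Reaction started by 50 nM substrate onto compound-treated Pol beta (10 nM, 15 min preincubation, room temperature); plates read at 0 min and 10 min. Normalized concentration-effect data fitted by four-parameter Hill equation.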
WRN helicase inh-1 = blocks human WRN helicase. Potency, µM (titrated, usually from 114 µM), actives largely listed as inhibitors. 360,000 tested, 0.46% active. Q14191. AID 651768. WRN helicase unwinding, fluorescent forked duplex, kinetic; further: nearly all actives have a fitted effect of over 55% in size
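Fluorescence dequenching readout, ex 525 nm/em 598 nm, kinetic mode: forked duplex DNA (100 nM final) with adjacent fluorophore and quencher unwound by WRN (20 nM final) with 2 mM ATP. Compound preincubation 15 min, room temperature.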
Pol eta inh-1 = blocks human DNA polymerase eta activity; Q9Y253; AID 588591; recombinant Pol eta, fluorescent DNA replication assay; Potency, µM (titrated, usually from 114 µM), usual class: inhibitors; 390,000 tested, 1.2% active
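Pol eta at 10 nM preincubated with compounds 15 min at room temperature; reaction started with fluorescent substrate (50 nM final) and read kinetically at 0 and 10 min.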
Pol kappa inh-2 = confirmation of human DNA polymerase kappa inhibitors; shares compounds with Pol eta inh-1; purified Pol-kappa, fluorescent strand-displacement substrate; Potency, µM, hits mostly inhibitors; 920 tested, 76% active; AID 720501
Pol eta inh-2 = confirmation of human DNA polymerase eta inhibitors; Pol eta primer extension, TAMRA/BHQ fluorescence, 10 min; 2,600 tested, 64% active; shares compounds with Pol eta inh-1; Potency, µM, most hits filed as inhibitors
WRN helicase inh-2 = confirmation of human WRN helicase inhibitors. shares compounds with WRN helicase inh-1. WRN helicase DNA unwinding, fluorescence kinetic. Potency, µM (highest dose often 57.1 µM), most hits filed as inhibitors. 610 tested, 63% active; further: nearly all actives have a fitted effect of over 65% in size
TO DNA binding = binds DNA, flagged in WRN inhibitor counterscreen | thiazole orange DNA binding displacement, fluorescence | Potency, µM (titrated, usually from 57.1 µM), actives largely listed as inhibitors | 610 tested, 10% active | shares compounds with WRN helicase inh-1;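 further: drop in dye fluorescence marks compound binding to DNA; nearly all actives have a fitted effect of over 60% in size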
BLM helicase inh = BLM helicase inhibition, WRN selectivity check. shares compounds with WRN helicase inh-1. Recombinant BLM helicase DNA unwinding, red fluorescence. Potency, µM (titrated, usually from 57.1 µM), most hits filed as inhibitors. 610 tested, 60% active; further: nearly all actives have a fitted effect of over 60% in size
A number is an active result; . = inactive; ? = inconclusive; / = no result shown; ! = not active in a repeat; [ ] = dose if it differs, or a comment. Shown are actives, neighbours in structure and some others; about 2.5% of the full set was active somewhere. The call rests on the fitted dose curve; in most records, active means well fitted curve in the direction sought with a large enough effect; inconclusive means small, poorly fitted or top-dose-only effect, or another doubt; inactive means no such curve, though single readings can be large; an effect the other way counts as inactive or inconclusive.

SMILES	Pol kappa inh-1	L3MBTL1 block	Pol iota inh	Pol beta inh	WRN helicase inh-1	Pol eta inh-1	Pol eta inh-2	others
C#CCOCCOCCOCCNc1nc(N2CCN(C(=O)CCCCCCCCCCNC(=O)Cn3cc(C[C@@H](C)O)nn3)CC2)nc(N2CCN(C(=O)CCCCCCCCCCNC(=O)[C@H](CCCCN)n3cc(C[C@@H](C)CC)nn3)CC2)n1	.	.	?	/	?	?	/
COc1cc(/C=N/NC(=O)c2ccc3nc[nH]c3c2)cc(OC)c1OC(C)=O	/	/	/	/	.	.	/
CC1=NN(c2ccc(C(=O)O)cc2)C(=O)/C1=C\c1ccc(OC(=O)c2cccs2)cc1	.	?	?	?	5.32µM	22.4µM	?	WRN helicase inh-2=17.1µM;TO DNA binding=.;BLM helicase inh=?
Cc1ccc(N(C)S(=O)(=O)c2c(-c3ccccc3)csc2C(=O)O)cc1	.	/	.	.	/	.	/
Cc1cc(C)c(S(=O)(=O)Nc2ccc(Cl)cn2)c(C)c1	.	.	.	.	.	.	/
COC(=O)c1ccc(C2c3c(-c4ccccc4O)n[nH]c3C(=O)N2Cc2ccncc2)cc1 (stereo not given)	.	/	.	.	/	.	/
Oc1ccc(/C=N/Nc2ncnc3c2ncn3Cc2ccccc2)cc1O	?	.	2.24µM	3.55µM	?	3.16µM	47.8	WRN helicase inh-2=7.64µM;TO DNA binding=19.2µM;BLM helicase inh=2.41µM
Cc1ccc(/C=N/Nc2nncc(-c3ccccc3)n2)o1	.	.	.	.	.	.	/
CCOCc1cc(CN2CCN(c3ccccc3OC)CC2)c(O)c2ncccc12	.	/	.	.	/	/	/
O=C(COC(=O)c1ccc(Br)o1)Nc1ccc(N2CCOCC2)cc1	.	.	.	/	.	.	/
COc1ccc2occ(CC(=O)Nc3ccc(S(=O)(=O)Nc4nc(C)cc(C)n4)cc3)c2c1	?	/	79.4µM	28.2µM	/	25.1µM	?	Pol kappa inh-2=42.3
Cc1ccc(-n2nc3ccc(NC(=S)NC(=O)/C=C/c4ccco4)cc3n2)cc1	.	.	.	.	.	?	/
Nc1nnc(CC(=O)N/N=C/c2ccc(-c3cccc(C(=O)O)c3)o2)s1	25.1µM	/	11.2µM	.	?	17.8µM	60.1	WRN helicase inh-2=?;TO DNA binding=.;BLM helicase inh=?
Cc1cccc(C(=O)N=c2c(C#N)cc3c(=O)n4cccc(C)c4nc3n2Cc2ccco2)c1	28.2µM	/	8.91µM	20µM	25.1µM!	4.47µM	42.6	WRN helicase inh-2=24.1µM;TO DNA binding=.;BLM helicase inh=?
Cc1cccn2c(=O)c(C=O)c(N3CCN(c4ccc(F)cc4)CC3)nc12	.	.	.	.	.	.	/
CCN(CC)c1ccc(/C=C2\C(=O)c3ccc(C(=O)O)cc3C2=O)cc1	?	?	?	39.8µM	39.8µM	7.94µM	26.9	WRN helicase inh-2=21.5µM;TO DNA binding=.;BLM helicase inh=?
CCc1nc2c(OCc3ccc(C(F)(F)F)cc3)cccn2c1N(C)C(C)=O	/	/	/	/	.	/	/
CC1(C(O)(C#CC[N+]2(C)CCCCC2)c2ccccc2)CCCC1 (stereo not given)	.	.	.	.	.	.	/
O=C(O)c1cccc(N2CCCC2)c1	.	/	?	.	.	?	75.7
CS(=O)(=O)c1ccc(C(=O)OCC(=O)NC(=O)NC2CCCCC2)cc1[N+](=O)[O-]	.	/	.	/	/	/	/
CC1=NOC(=O)/C1=C\c1ccc(-c2cccc(Cl)c2)o1	.	.	?	?	13.4µM	20µM	?	WRN helicase inh-2=?;TO DNA binding=.;BLM helicase inh=7.64µM
O=C(O)CC(C(=O)O)N1C(=O)/C(=C/c2ccc(-c3nc4ccccc4s3)o2)SC1=S (stereo not given)	4.47µM	4.47µM	1µM	10µM	28.2µM	2.82µM	30.1	WRN helicase inh-2=21.5µM;TO DNA binding=.;BLM helicase inh=.
S=c1[nH]nc(-c2cc(-c3ccccc3)n[nH]2)n1/N=C/C(Br)=C/c1ccccc1	.	?	22.4µM	12.6µM	44.7µM	50.1µM	/	Pol kappa inh-2=67
O=C(/C=C/c1ccccc1)Nc1scc(-c2ccccc2)c1C(=O)O	.	.	.	.	.	.	/
Cc1nonc1C(=O)N/N=C/c1ccc(O)c(O)c1	.	.	.	.	.	.	/
SMILES	Pol kappa inh-1	L3MBTL1 block	Pol iota inh	Pol beta inh	WRN helicase inh-1	Pol eta inh-1	Pol eta inh-2	others
CCc1[nH]c(=O)[nH]c1C(C)S(=O)(=O)c1ccc(C)cc1 (stereo not given)	.	/	.	.	?	.	/	WRN helicase inh-2=.;TO DNA binding=.;BLM helicase inh=?
O=C(/C=C/c1ccc(S(=O)(=O)N2CCOCC2)cc1)N1CCN(c2ccc(F)cc2)CC1	.	.	.	.	.	.	/
COc1ccc(NC(=O)CSCc2cc(=O)n3cc(C)sc3n2)cc1	.	/	.	.	.	.	/
CCc1nc2c(OCc3cc(Cl)cc(Cl)c3)cccn2c1N(C)C(=O)CC(C)C	/	/	/	/	.	/	/
CN1CCN(c2ccc(S(=O)(=O)N3CCOCC3)cc2NC(=O)COc2ccc(F)cc2Cl)CC1	.	/	.	.	.	.	/
N#Cc1c(C(=O)c2cccs2)no[n+]1[O-]	/	/	/	/	/	/	?	WRN helicase inh-2=21.5µM;TO DNA binding=.;BLM helicase inh=24.1µM
Cc1cc(=O)[nH]c(SCC(=O)N2CCc3ccccc3C2)n1	.	/	.	.	.	.	/
CCOC(=O)c1ccc(N2C(=O)CC(N3CCC(O)(c4ccc(Cl)cc4)CC3)C2=O)cc1 (stereo not given)	.	.	.	.	.	.	/
CCOc1cccc2cc(-c3nnc(Nc4ccc(F)c(Cl)c4)s3)c(=O)oc12	.	/	.	.	/	.	/
O=c1c(S(=O)(=O)c2ccc(Cl)cc2)cn(Cc2ccccc2)c2ccc(F)cc12	.	.	.	.	.	.	/
N#C/C(=C\c1ccc(-c2ccc(Cl)c(C(=O)O)c2)o1)c1nc2ccccc2[nH]1	.	.	22.4µM	?	/	22.4µM	60.1	WRN helicase inh-2=19.2µM;TO DNA binding=?;BLM helicase inh=13.6µM
Cc1ccc(-c2csc(NS(=O)(=O)c3cccc(F)c3)n2)o1	?	28.2µM	?	/	31.6µM	25.1µM	?	WRN helicase inh-2=24.1µM;TO DNA binding=.;BLM helicase inh=?
COC(=O)c1cc(NC(=O)c2ccc3c(c2)NC(=O)c2ccccc2S3)cc(C(=O)OC)c1	.	?	?	6.31µM	/	50.1µM	?	Pol kappa inh-2=9.47;WRN helicase inh-2=13.6µM;TO DNA binding=.;BLM helicase inh=1.92µM
Cc1nc(-c2ccncc2)sc1C(=O)Nc1ccc(Cl)cc1	.	.	.	.	.	.	/
N#Cc1c(-c2ccc(Cl)c([N+](=O)[O-])c2)no[n+]1[O-]	/	/	/	/	/	/	75.7	WRN helicase inh-2=19.2µM;TO DNA binding=.;BLM helicase inh=21.5µM
Cc1ccc(NC(=O)C(C)OC(=O)c2cc(=O)[nH]c3ccccc23)cc1S(=O)(=O)N1CCOCC1 (stereo not given)	89.1µM	/	25.1µM	/	?	17.8µM	?
